The entries come from a sample that favours hits as a whole.
HIV RNase H inh-1: blocks HIV-1 RNase H cleavage of RNA/DNA duplex; P04585; RT-RNase H RNA/DNA duplex cleavage, fluorescence; inhibition, % at 10 µM; 65,000 compounds, 1.9% hits; AID 565; in the data active = inhibition above about 50%
RmlCD inh mix: mixture blocks RmlC and RmlD coupled enzyme activity; inhibition, % at 5.5 µM; RmlC/RmlD coupled enzyme inhibition, 384-well mixture HTS; 110,000 compounds, 0.39% hits; in the data active = inhibition above about 30%, passing the limit was not always enough; inconclusive = no clear call, values can overlap the other calls
HIV RNase H inh-2: confirmation of HIV-1 reverse transcriptase RNase H inhibitors; shares compounds with HIV RNase H inh-1; Recombinant RT RNase H, fluorescent RNA/DNA duplex cleavage; inhibition, % at 10 µM; 1,000 compounds, 39% hits; in the data active = inhibition above about 48%; inconclusive = no clear call, values can overlap the other calls
* = called active by the depositor; ? = inconclusive; / = no result shown.

SMILES	HIV RNase H inh-1	RmlCD inh mix	HIV RNase H inh-2
COc1ccc(CC(=O)Nc2ccc(-c3noc(-c4cccc(OC)c4)n3)cc2)cc1	79*	7	62*
COc1ccccc1C1/C(=C(/O)c2ccccc2)C(=O)C(=O)N1CC(C)O (stereo not drawn)	-3	6	/
CCOc1ccc(-n2nc(C(=O)N3CCOCC3)c3ccccc3c2=O)cc1	-10	/	/
COC(=O)c1sc2ccccc2c1C(=O)OC	-27	6	/
CO/N=C(\C(=O)N[C@@H]1C(=O)N2C(C(=O)O)=C(COC(N)=O)CS[C@H]12)c1ccco1	13	4	/
CC(C)(C)C1=Nn2c(nnc2-c2ccccc2F)SC1	-16	5	/
O=C1C2ON(c3ccccc3)C(c3cccnc3)C2C(=O)N1c1ccccc1 (stereo not drawn)	3	6	/
CCOc1ccc(C2C(C#N)=C(N)SC(N)=C2C#N)c(OCC)c1	72*	4	19
CCCN1CCC(=O)N([C@H](CSc2ccc(OC)cc2)c2ccccc2)CC1	/	6	/
CCOc1ccccc1C1CC(c2ccc(Br)cc2)Nc2nc(N)nn21 (stereo not drawn)	-5	-2	/
CCOC(=O)c1cc(-c2ccc(C)cc2)n(CC(=O)NCc2ccco2)c1C	58*	-9	31
CCCSc1nc2c(cnn2-c2ccc(Cl)cc2)c(=O)[nH]1	56*	-7	67*
S=C(N=Nc1ccccc1)NNc1ccccc1	69*	0	32
CCC1(C)Cc2ccccc2-c2nc(NCCO)n(-c3ccccc3)c(=O)c21 (stereo not drawn)	2	-1	/
NS(=O)(=O)c1cccc(NC(=O)Cn2cnc3ccccc3c2=O)c1	/	-6	/
O=S(=O)(c1ccc2nc(-c3ccco3)c(-c3ccco3)nc2c1)N1CCOCC1	76*	3	26
Cc1ccc(-c2nnn(CC(=O)N(CC(=O)NC3CCCC3)c3cnc4ccccc4c3)n2)o1	10	-7	/
CN(C(=O)CSc1nc2ccccc2n1CCc1ccccc1)C1CCS(=O)(=O)C1 (stereo not drawn)	86*	10	-1
COC(=O)c1ccc2c(=O)n(Cc3ccco3)c(SCC(=O)Nc3ccc(C)c(Cl)c3)nc2c1	85*	15	76*
CC1=NC(C(F)(F)F)(C(F)(F)F)C2=C(CC(C)(C)CC2=O)N1Cc1ccco1	1	-12	/
c1ccc2c(c1)nnn2Cc1nnc2sc(-c3ccc4c(c3)OCCO4)nn12	91*	-1	52*
CCCC[n+]1cc(/N=C(\[O-])OC)on1	84*	-4	8
O=C(NCc1cccnc1)C1c2ccccc2C(=O)N1C1CCCC1 (stereo not drawn)	1	16	/
CC1(C)Cc2c(c(N3CCOCC3)nc3sc(C(=O)N4CCCCC4)c(N)c23)CO1	72*	-40	41
CCOc1ccc(-c2nc(C#N)c(NCC3CCCO3)o2)cc1 (stereo not drawn)	/	5	/
SMILES	HIV RNase H inh-1	RmlCD inh mix	HIV RNase H inh-2
CCCCCSc1nc2c(c(=O)[nH]c(=O)n2C)n1CC	73*	-3	42
Cc1ccc(-n2c(=O)c(C#N)cc3c(=O)n4ccccc4nc32)cc1	-8	/	/
CSc1nc2c(cnn2-c2ccc(C)c(C)c2)c(=O)[nH]1	3	12	/
CC(=O)N1CCC(N(C(=O)Nc2c(F)cccc2F)C(C)C)CC1	/	-15	/
CCCCc1c(C)c(C#N)c2[nH]c3ccccc3n2c1=O	/	11	/
NC(=O)c1cc(Cc2ccccc2)sc1NC(=O)c1ccco1	89*	-3	31
CCCCOC(=O)C1CCCC(C(=O)OCCCC)N1 (stereo not drawn)	-6	4	/
CCOC(=O)c1cccnc1SCC(=O)N(CC)c1cccc(C)c1	/	7	/
COC(C/C=C\C(=O)[C@@H](C)OCc1ccccc1)OC	/	-3	/
Cc1cc(NC(=O)c2ccc(S(=O)(=O)N3CCOCC3)cc2)nc2c1c(=O)oc1ccccc12	41	/	/
Cc1coc(NC(=O)CSc2nc(-c3ccc(Cl)cc3)cc(C(F)(F)F)c2C#N)n1	/	4	/
O=C(CC1(C(F)(F)F)OCCO1)Nc1ccc2c(c1)OCO2	2	-15	/
Clc1ccc(-c2cn3cccnc3n2)cc1Cl	/	9	/
COc1ccccc1N1CSC2=C(C#N)C(c3ccc(SC)cc3)CC(=O)N2C1 (stereo not drawn)	81*	-2	55*
O=C(O)c1ccccc1NCN1C(=O)C2CC=C(Cl)CC2C1=O (stereo not drawn)	-9	37*	/
c1coc(-c2nc3ccccc3nc2-c2ccco2)c1	67*	-10	44
CC(C)(C)NC(=O)CSc1ncnc2c1nnn2Cc1ccccc1Cl	4	2	/
CCCCOC(=O)CSCC(=O)Nc1cc(C)on1	71*	-10	5
COc1ccc(OC)c(/C=N/c2oc(-c3ccco3)c(-c3ccco3)c2C#N)c1	58*	11	66*
COC(=O)C1=C(C(=O)OC)[C@@H]2N(C)c3ccccc3[C@@]23C[C@@H](CO)N(C(=O)NCCBr)C3=N1	/	0	/
Cc1ccc2c(c1)CC1(CN2C)C(=O)OC2(CCCCC2)OC1=O	-1	-8	/
Cc1cccc(NC(=O)C2CCCN2S(=O)(=O)c2cccc3cccnc23)c1 (stereo not drawn)	-25	11	/
CCCCCCC(=O)N(O)C1CC(=O)N(c2ccc(Br)cc2)C1=O (stereo not drawn)	24	-5	/
COCCOC(=O)C1=C(C)N=C2SCCC(=O)N2C1c1cccc(Br)c1 (stereo not drawn)	-4	12	/

Screens (PubChem)
